Reference: PubChem BioAssay (Tox21)
A number with no mark means an inactive call. Calls come from the whole dose curve.

biological target: Muscarinic acetylcholine receptor M1 (Homo sapiens) (UniProt P11229); assay: Cholinergic receptor muscarinic 1 (CHRM1) small molecule agonists, cell-based qHTS assay (AID 1963589); conditions: CHRM1-CHO cells, agonist mode, calcium flux fluorescence; series mostly up to 76.8 µM; activation: at the top concentration; note: nearly all actives have a fitted effect of over 35% in size
Sequence (P11229 whole entry, looked up): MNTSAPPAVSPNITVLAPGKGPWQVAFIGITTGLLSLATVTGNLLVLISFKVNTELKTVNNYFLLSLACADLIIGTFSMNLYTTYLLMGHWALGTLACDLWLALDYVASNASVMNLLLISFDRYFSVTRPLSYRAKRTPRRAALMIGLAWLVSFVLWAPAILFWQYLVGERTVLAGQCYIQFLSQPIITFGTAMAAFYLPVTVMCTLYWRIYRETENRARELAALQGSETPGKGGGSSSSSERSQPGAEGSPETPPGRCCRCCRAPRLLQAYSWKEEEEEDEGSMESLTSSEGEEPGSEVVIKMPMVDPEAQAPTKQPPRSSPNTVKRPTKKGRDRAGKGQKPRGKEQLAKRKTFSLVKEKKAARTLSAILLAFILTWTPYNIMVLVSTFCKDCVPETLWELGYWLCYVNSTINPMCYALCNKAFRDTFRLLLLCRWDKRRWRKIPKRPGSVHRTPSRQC
Excerpt: National Center for Advancing Translational Sciences [NCATS]
Division of Preclinical Innovation [DPI]
U.S. Environmental Protection Agency [EPA]
National Institutes of Environmental Health Sciences [NIEHS]
National Toxicology Program [NTP]
U.S. Food and Drug Administration [FDA]
The CHRM1 is a muscarinic receptor. This receptor plays a crucial role in learning and memory processes and has long been identified as a promising therapeutic target for the improvement of cognitive decline in Alzheimer's disease (AD). The CHRM1-CHO cell line stably expressing human muscarinic acetylcholine receptor M1 (CHRM1) can be used for screening agonists and antagonists of interactions between CHRM1 and its ligands. The CHRM1-CHO Calcium Flux Assay is a homogeneous fluorescence-based assay for detecting the intracellular calcium level using FDSS kinetic plate reader system.
CHRM1-CHO cells were dispensed at 1000 cells/3uL/well in 1536-well black-clear bottom plates using a Multidrop Dispenser. After the assay plates were incubated at a 37 C/5% CO2 incubator for 18 h, 3 uL of Dye Loading Buffer was transferred to the assay plate by a Flying Reagent Dispenser. The assay plates were incubated at 37 C for 1h. For agonist mode, 23 nL of compounds dissolved in DMSO, positive controls or DMSO only was transferred to the assay plate by a pin tool. […] Each test compound was measured at 15 concentrations in three independent runs.
% is set by controls: 0 for no effect and ±100 for the full control effect.

SMILES | activation
O=C(Nc1ccc(Cl)c(Cl)c1)C1CC1 | -0.0273% [at 35.3 µM]
CCCCCCCC(=O)Oc1c(Br)cc(C#N)cc1Br | 1.37%
CC(C)(C#N)Nc1nc(Cl)nc(NC2CC2)n1 | -0.608%
O=c1[nH]cnc2ccccc12 | 0.449%
CC(=O)SC[C@@H](Cc1ccccc1)C(=O)NCC(=O)OCc1ccccc1 | 1.04% [at 35.3 µM]
Cc1c(C)c2c(c(C)c1OC(=O)CCC(=O)OCCO)CC[C@@](C)(CCC[C@H](C)CCC[C@H](C)CCCC(C)C)O2 | -0.0326% [at 35.3 µM]
CN(C)CCC=C1c2ccccc2C=Cc2ccccc21 | -0.0153% [at 35.3 µM]
C[Si](NC1CCCCC1)(NC1CCCCC1)NC1CCCCC1 | 0.705%
ClC1=C(Cl)C1(Cl)Cl | 0.172%
CCC(CO)(CO)COCC(CC)(CO)CO | -0.171%
CCN(CC)C(=O)/C(C#N)=C/c1cc(O)c(O)c([N+](=O)[O-])c1 | 2.64% [at 35.3 µM]
C=CC(C)C#N (stereo not given) | 0.497%
CC[C@H](NC(C)C)[C@H](O)c1ccc(O)c2[nH]c(=O)ccc12 | -0.118% [at 35.3 µM]
OCC(F)(F)F | -0.171%
CC1c2ccccc2CN1NC(=O)c1ccc(Cl)c(S(N)(=O)=O)c1 (stereo not given) | 0.108% [at 35.3 µM]
CCOc1ccc([N+](=O)[O-])cc1 | 3.69%
C[C@H]1NCc2cc(-c3ccc4c(=O)c(C(=O)O)cn(C5CC5)c4c3OC(F)F)ccc21 | -0.122% [at 15.8 µM]
Cc1cc(C)c(C=O)c(C)c1 | 0.603%
CCOc1ccccc1O[C@H](c1ccccc1)[C@H]1CNCCO1 | -0.303% [at 35.3 µM]
O=C1OC(O)C(C(Cl)Cl)=C1Cl (stereo not given) | 0.737%

SMILES | activation
CCCCCCCCCCCCN1CCOCC1 | -0.62%
CCN(CC)CC(=O)Nc1c(C)cccc1C(=O)OC | -6.64% [at 35.3 µM]
O[C@@H](COc1cccc2ncccc12)CN1CCN(C2c3ccccc3[C@@H]3[C@H](c4ccccc42)C3(F)F)CC1 (stereo not given in full) | -0.342% [at 35.3 µM]
Nc1ccc(F)c([N+](=O)[O-])c1 | -0.647%
O=C1CCCc2c(O)cccc21 | -0.269% [at 35.3 µM]
CC(C)=CCC/C(C)=C/C=N/O | -0.299%
O=S(=O)(O)c1ccc(O)c2ncccc12 | -0.18%
CCCCCCCC | 0.275%
CC[N+](CC)(CCNC(=O)C(=O)NCC[N+](CC)(CC)Cc1ccccc1Cl)Cc1ccccc1Cl | -0.766% [at 35.3 µM]
CCCCOCC | 0.292%
Cc1c(C(C)C)c(=O)n(-c2ccccc2)n1C | -1.01% [at 35.3 µM]
C#Cc1ccc(-c2ccccc2F)cc1 | -0.772% [at 35.3 µM]
CCC=O | -0.0838%
Cc1cnc(NS(=O)(=O)c2ccc(N)cc2)nc1 | -1.23% [at 35.3 µM]
CCN(CCCCOC(=O)c1ccc(OC)c(OC)c1)C(C)Cc1ccc(OC)cc1 (stereo not given) | -0.557% [at 35.3 µM]
O=C(/C=C/c1ccc(O)c(O)c1)O[C@@H]1C[C@](O)(C(=O)O)C[C@@H](O)[C@H]1O | -0.152%
CCCC(=O)OCOC(=O)C1=C(C)NC(C)=C(C(=O)OC)C1c1cccc(Cl)c1Cl (stereo not given) | -0.519% [at 35.3 µM]
COc1cc(NS(=O)(=O)c2ccc(N)cc2)ncn1 | -2.14% [at 35.3 µM]
CCOC(=O)Cn1cccc1-c1nc(-c2ccc(OC)cc2)c(-c2ccc(OC)cc2)s1 | 1.85% [at 35.3 µM]
Oc1ccc2c(c1)CCC2 | -0.295%
